Data as given in PubChem BioAssay (NCI).
The panel holds about 83,000 compounds, 20% with a hit somewhere; the sample as a whole holds those more often.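 Compound tested at a single concentration for 48 hours in 96-well plates; a percent growth value below 10 was scored as active.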 Unmarked numbers belong to inactive results. Active and inactive are the calls of the source.

Test system: MDA-MB-468 breast
Assay: NCI-60 one-dose screen, 48 h (100 = growth as untreated, 0 = no growth, -100 = all killed)
Details: 10 µM unless noted

Compound	growth
COC1=CC(c2ccc[nH]2)=N/C1=C\c1[nH]c(C)c(C(=O)OCCn2cc(CCC[C@@H]3Cc4cc(O)ccc4C4CC[C@]5(C)[C@@H](O)CC[C@H]5C43)nn2)c1C (stereo partly drawn)	78%
COc1ccc(NC(=O)c2sc3c(=O)[nH]c(C(F)(F)F)nc3c2C)cc1	131%
CC(=O)N1Cc2ccccc2C(C)Cc2cc(Cl)ccc21 (stereo not drawn)	113%
COc1ccc(CNCCCN2C(=O)c3ccc4c5c(ccc(c35)C2=O)C(=O)N(CCCNCc2ccc(OC)c(OC)c2OC)C4=O)c(OC)c1OC	-94.8% (active)
C[C@H]1[C@H](C)CC[C@]2(C(=O)N3CCN(C)CC3)CC[C@]3(C)C(=CC[C@@H]4[C@@]5(C)C/C(=C/c6cccnc6)C(=O)C(C)(C)[C@@H]5CC[C@]43C)[C@H]12	-83.2% (active)
COc1ccc2nc3c(cc2c1)C(=O)CC(C(F)(F)F)C3 (stereo not drawn)	35.6%
CCCCCCCCCCCCCCCCCC1=NC(C)(CO)CO1 (stereo not drawn)	82%
CC(C)OCC1CO1 (stereo not drawn)	108%
NC(=O)CSSCC(N)=O	105%
COc1ccc(Cn2cc(COc3cc(/C=C/C(=O)c4cc(OC)c(OC)c(OC)c4)ccc3OC)nn2)cc1	49%
COc1ccc(C(=O)OC2C(OC3C(O)COC(O[C@H]4C[C@H]5[C@@H]6CC=C7C[C@@H](O)CC[C@]7(C)[C@H]6CC[C@]5(C)[C@H]4[C@H](C)C(=O)CCC(C)C)C3OC(=O)C(C)C)OCC(O)C2O)cc1 (stereo partly drawn)	-2.45% (active)
CC1(C)CC2=C3C=C[C@@H]4[C@@]5(C)CCC(=O)C(C)(C)[C@@H]5CC[C@@]4(C)[C@]3(C)CC[C@@]2(C(=O)O)C[C@H]1O	40.3%
C#CCNC(=O)[C@H](Cc1ccccc1)NC(=O)[C@]12CC[C@@H](C(=C)C)[C@@H]1[C@H]1CC[C@@H]3[C@@]4(C)Cc5c([nH]c6ccccc56)C(C)(C)[C@@H]4CC[C@@]3(C)[C@]1(C)CC2	97.9%
Oc1[nH]c2ccccc2c1/C=c1/cc2c(c(-c3ccc(C(F)(F)F)cc3)n1)=Nc1ccccc1-2	21.6%
COc1cc(NC2=C(Cl)C(=O)c3nc(C)ccc3C2=O)cc(OC)c1	-78.5% (active)
COc1ccc(CN2c3ccccc3CCc3ccccc32)cc1F	4.48% (active)
O=C(Nc1cccc(-n2cc(-c3ccncc3)c(-c3ccc(Cl)c(O)c3)n2)c1)c1ccccc1	64.1%

Compound	growth
NS(=O)(=O)c1ccc(CCN2C(=O)C3C(C2=O)C2(Cl)C(Cl)=C(Cl)C3(Cl)C2(Cl)Cl)cc1 (stereo not drawn)	109%
CN(C=O)c1ccccc1	87.3%
O=C(N/N=C/c1cccnc1)c1ccccc1Nc1cccc(C(F)(F)F)c1	74.5%
CCOc1ccc(Nc2ccnc3cc(Cl)ccc23)cc1	-1.66% (active)
C[C@]12CCC(=O)C=C1CC[C@H]1[C@@H]3C[C@@H](O)[C@](O)(C(=O)CO)[C@@]3(C)C[C@H](O)[C@@]12F	128%
O=C1Nc2ccc(Cl)cc2/C1=N/N=C/c1c[nH]c2ccccc12	98.7%
N=C(N)c1ccc(-c2ccc(-c3ccccc3)s2)cc1F	-78.4% (active)
Cc1cc(C)cc(NC2=C(Cl)C(=O)c3nc(C)ccc3C2=O)c1	-75.8% (active)
CC(C)n1cnc2c(=S)nc[nH]c21	104%
CC(C)(C)c1ccc(O)c(Cc2cc(C(C)(C)C)ccc2O)c1	119%
O=C1c2ccc3c4c(ccc(c24)C(=O)N1CCNCc1ccccc1)C(=O)N(CCNCc1ccccc1)C3=O	-62.9% (active)
Cc1cc(Cl)nc(N(CCNc2ccnc3cc(Cl)ccc23)Cc2ccco2)n1	29.9%
CCCCn1c(=O)c2c(nc3n2CCCN3CCc2ccc(OCC(=O)NCCN(CC)CC)cc2)n(CCCC)c1=O	43.7%
C(/C=C/c1ccccc1)=Nc1ccc(CCc2ccc(N=C/C=C/c3ccccc3)cc2)cc1	83.3%
CC1(C)CC(=O)C2=C(C1)C(c1ccc(Cl)cc1)n1ncc(C#N)c1N2 (stereo not drawn)	105%
C=C(C)[C@@H]1CC[C@]2(C(=O)N[C@@H](Cc3ccccc3)C(=O)OC)CC[C@]3(C)[C@H](CC[C@@H]4[C@@]5(C)CCC(=O)C(C)(C)[C@@H]5CC[C@]43C)[C@@H]12	84.2%
